In the library only some 4.1% were active in any assay of this set; here they are far more common.
hcDAF12 agonist = H. contortus DAF-12 activation, primary screen. HEK293 hcDAF-12 lit1-tk-luc reporter, luminescence; 0% DMSO, 100% Δ7-dafachronic acid. activation, % at 6.8 µM. hit rate 1.4% among 370,000. AID 652067;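 active means activation above the mean of all tested compounds plus 3 SD, cut at about 5.5% in these data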;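 further: 100% = response to 3 µM Δ7-dafachronic acid high control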
DAX1 inh-1 = DAX1 (NR0B1) inhibition, primary screen; HEK293T StAR-luciferase reporter, SF-1/DAX-1 repression relief; inhibition, % at 6.8 µM; hit rate 1.1% among 370,000; AID 652010;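 active means inhibition above the mean over all tested compounds plus 3 SD, cut at about 3.6% in these data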;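 further: 0% = DAX-1 cells with DMSO and 100% = cells lacking DAX-1 with DMSO; higher inhibition means more luminescence from relief of DAX-1 repression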
hgDAF-12 ag = activates the H. glycines DAF-12 receptor ligand-binding domain | HEK293 GAL4-hgDAF12 UAS-luciferase reporter, agonist luminescence; normalized to butyrate control | activation, % at 6.8 µM | hit rate 1.8% among 370,000 | AID 687014;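 active means activation above a cutoff set at the mean of all screened compounds plus 3 SD, cut at about 10% in these data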;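 further: 0% = DMSO wells and 100% = sodium butyrate wells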
DAX1 inh-2 = NR0B1 (DAX1) inhibition. P51843. HEK293 Gal4-DAX1 luciferase reporter, luminescence. inhibition, % at 6.75 µM. hit rate 0.99% among 340,000;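 active means inhibition above the mean over all tested compounds plus 3 SD, cut at about 4.2% in these data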;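 further: 0% = DAX1-transfected cells with DMSO and 100% = empty-vector control cells with DMSO; inhibition shows as a rise in luminescence from relieved DAX1 repression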
Target sequence (P51843 207-470 limits assumed): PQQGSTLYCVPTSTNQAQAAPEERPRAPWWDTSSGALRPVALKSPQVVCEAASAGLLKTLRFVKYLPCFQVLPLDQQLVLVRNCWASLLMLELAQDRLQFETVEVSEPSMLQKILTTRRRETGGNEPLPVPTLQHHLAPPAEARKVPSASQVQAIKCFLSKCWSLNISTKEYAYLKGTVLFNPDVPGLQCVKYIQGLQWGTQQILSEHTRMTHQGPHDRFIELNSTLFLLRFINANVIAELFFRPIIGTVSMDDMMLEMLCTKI
ssDAF12 agonist = activates DAF-12 receptor from parasite S. stercoralis. HEK293 ssDAF-12/GRIP1 lit1-tk-luc reporter, luminescence; % of 3 µM dafachronic acid response. activation, % at 6.8 µM. hit rate 1% among 370,000. AID 652126;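 active means activation above the mean over all tested compounds plus 3 SD, cut at about 0.9% in these data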;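 further: 0% = DMSO-only wells and 100% = 3 µM delta7-dafachronic acid wells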
Starred values were filed as active, the others as inactive; · = not tested or not shown.

SMILES	hcDAF12 agonist	DAX1 inh-1	hgDAF-12 ag	DAX1 inh-2	ssDAF12 agonist
COc1ccc(NC(=O)c2ccc3c(c2)NC(=O)CS3)cc1	3.6	4.4*	4.5	1.0	-1.1
CCCC(=O)OC/C(O)=C(\C#N)c1nc2ccccc2[nH]1	1.5	-0.5	-5.5	-0.1	-0.7
CCCCC(=O)N[C@H]1CC[C@@]23CCCN2C(=O)CCC[C@H]3[C@H]1C	0.2	·	1.9	·	-1.7
Cc1ccc(C(=O)Nc2nc(C)c(C)s2)o1	4.1	3.0	12.9*	2.2	-0.6
CC(C)(C)c1ccc(OCc2ccc(C(=O)NN)o2)cc1	2.3	1.2	7.8	2.3	0.0
COc1ccc(CNCC#Cc2ccc(C(F)(F)F)cc2)c(OC)c1	1.1	-0.5	1.9	·	-0.7
COC(=O)c1ccc(N)c2c(N)ccc(C(=O)OC)c12	2.1	-0.7	-3.5	·	-1.0
O=C(NNC(=S)NC(=O)c1sc2ccccc2c1Cl)c1ccc(Cl)cc1	5.3	1.3	2.6	1.0	1.2*
Cc1sc2nc(C3CCCCC3)nc(SCC(=O)N3CC(=O)Nc4ccccc43)c2c1C	0.1	0.1	2.6	0.8	1.2*
COc1ccccc1CCn1cnc(-c2cccc(Cl)c2)c1CC(C)C	-2.3	-2.0	-1.5	·	-0.7
c1ccc(CCNc2nc3ccccc3n3nnnc23)cc1	0.6	0.4	1.6	0.9	-1.2
Cc1c(C(=O)N2CCc3ccccc32)oc2c1C(=O)CC(C)(C)C2	4.2	4.0*	7.9	2.5	0.6
Cc1noc(C)c1COc1ccc(CC(=O)NC2CCCCCC2)cc1	-1.4	-0.6	-3.1	4.7*	-0.8
Cc1nc(Nc2ccc3c(c2)OCCO3)c2oc3ccccc3c2n1	-0.8	-0.1	-2.6	-0.3	-1.2
COc1ccc(CN2CCC(Cc3ccccc3)CC2)c(C)c1C	-2.4	-0.4	5.0	4.3*	-2.0
Cc1nc(C(=O)NCC(=O)c2ccccc2)c(C(F)(F)F)o1	0.5	-0.4	1.1	2.0	-0.9
Cc1nn(Cc2ccccc2)c(Cl)c1C(=O)NCCc1ccccc1	2.4	3.8*	11.3*	1.1	0.7
COc1ccc(N/C=C\C(=O)c2ccc(C)cc2)cc1OC	-0.6	0.3	1.3	1.1	-0.6
O=C(N/N=C/c1c[nH]c2ccccc12)c1cc(-c2ccccc2)n[nH]1	1.3	-0.3	1.9	0.9	0.1
Cc1ccc(-c2nc3ncccn3c2NC(=O)c2ccc(F)cc2)cc1	-1.4	-1.0	1.5	·	-1.4
Cc1cccc(N/N=C2/COC(C)(C)CC2=O)c1	5.0	2.9	13.1*	1.5	-0.2
CSC(=Cc1ccc(C(=O)c2ccc(C)cc2)n1C)S(C)=O (centres undefined)	-1.0	-0.8	-0.1	·	-0.2
CC(=O)c1sc(NC(=O)C(C)(C)C)nc1C	-0.2	0.1	3.6	0.2	-1.1
O=C(CN1CCN(S(=O)(=O)c2ccc(Cl)cc2)CC1)NC1CCCC1	-0.4	3.8*	0.3	-0.9	-1.0
COC(=O)[C@]12C[C@H](CC(=O)N3CCSCC3)C(=O)N(Cc3ccccc3)C1=C[C@H](C(C)(C)C)O[C@@H]2C	-0.5	0.0	-0.3	·	-0.6
SMILES	hcDAF12 agonist	DAX1 inh-1	hgDAF-12 ag	DAX1 inh-2	ssDAF12 agonist
O=c1cc(Cl)[nH]c(=O)n1CCNc1ncc(C(F)(F)F)cc1Cl	4.8	1.3	11.1*	2.0	-0.8
Cc1ccc(NC(=O)c2ccc(COc3ccccc3[N+](=O)[O-])o2)nc1	1.2	0.4	3.1	0.1	-1.2
Cc1cc(Br)ccc1SCC(=O)OC/C(O)=C(\C#N)c1nc2ccccc2[nH]1	2.6	-0.6	6.2	0.9	1.1*
O=C(NCCCN1CCCC1=O)c1cc2nc(-c3ccco3)cc(C(F)(F)F)n2n1	1.2	-0.4	-2.6	-0.5	1.0*
O=C(Cn1nnc2ccccc21)OCc1ccccc1	-1.5	0.2	1.8	0.3	-0.6
O=C(CSc1nnc(NC(=O)c2ccccc2F)s1)NC1CCCC1	0.7	0.6	3.5	0.7	-0.2
CCOc1ccc(C(=O)Nc2nnn(CC)n2)cc1	4.6	1.4	11.6*	0.3	0.0
O=C(Cc1ccccc1)Nc1ccc(SC(F)F)cc1	2.4	1.3	6.3	4.3*	-0.5
COc1ccccc1-c1cccc([C@@H]2C[C@H]3[C@H](CON3C)CN2C(C)=O)c1	-1.4	3.7*	0.8	-1.4	-1.6
CCCCCN1CCCCC(NC(=O)c2cc(OC)c(OC)c(OC)c2)C1=O (centres undefined)	-0.8	-0.4	3.7	·	-1.8
CCCCN1CN2Cc3ccc(C)cc3C2CS1(=O)=O (centres undefined)	-0.6	1.2	-2.0	·	-0.7
CCCCCCNc1nc(Cl)nc(NC(C)(C)CO)n1	-1.4	0.2	0.0	5.3*	-0.9
C[n+]1ccc(/C=C/c2ccccc2O)c2ccccc21	6.5*	-0.2	-1.5	0.4	-1.9
O=C(O)c1cc(-c2ccc3c(c2)OCCO3)n[nH]1	-1.3	1.1	4.5	0.0	-0.8
CN1Cc2c(N3CCOCC3)nc3sc(C#N)c(N)c3c2CC1(C)C	3.1	0.5	-0.7	5.4*	-0.6
O=C(CSc1nc2ccccc2s1)N1CCCCC1	4.4	1.5	12.4*	2.6	0.9
Cc1cccc(-c2cccc3c4c([nH]c23)[C@@H]2C[C@H](N(C)C(=O)c3ccco3)[C@H]([C@H](C)O)C(=O)N2CC4)c1	-2.6	-1.5	0.4	·	-2.1
COC(=O)[C@]12C[C@H](CC(=O)N3CCC(c4ccccc4)CC3)C(=O)N(Cc3cccc4ccccc34)C1=C[C@H](C1CCCC1)O[C@@H]2C	0.6	-0.9	4.0	·	-1.1
CC1(C)C=C2C(N(CC3CC3)C(=N)N2C(=O)OCc2ccccc2)n2c(=O)n(-c3ccccc3)c(=O)n21 (centres undefined)	0.8	·	-0.7	·	-1.2
COc1ccc(-n2ncc3c(NCc4cccnc4)ncnc32)cc1	3.3	2.1	11.3*	2.4	0.1
CCCC/C(O)=C1\C(=O)CC(C)(C)CC1=Nc1ccc(N)cc1	0.1	0.8	3.4	6.0*	-1.1
C[C@H]1[C@@H](NC(=O)c2cccc(C(F)(F)F)c2)CC[C@@]23CCCN2C(=O)CCC[C@@H]13	-1.2	·	-3.0	·	-0.8
O=C(O)CN1C(=O)C2(OCCO2)c2cc(Br)ccc21	-0.6	-0.2	1.7	5.2*	-0.6
O=C(Nc1cc(C(F)(F)F)ccc1N1CCOCC1)c1cn2ccccc2n1	0.5	-0.4	-1.4	6.6*	-1.0
Nc1c(C(=O)Nc2cccc(C(=O)O)c2)sc2nc3c(cc12)CCCC3	2.8	2.8	11.1*	-3.8	-0.9
Cc1ccc2nc(-c3ccc(NC(=O)CSc4nnc(-c5ccccc5)n4Cc4ccco4)cc3)sc2c1	0.6	1.8	11.7*	·	-0.9
C/C(=N\NC(=O)c1cccc(O)c1)c1ccc(NC(=O)Cc2ccccc2)cc1	2.1	6.8*	9.7	1.4	-0.1
Cc1cccc(NC(=O)C(=O)NCc2ccccn2)c1	0.2	1.6	9.8	4.3*	-1.3

High-throughput results: PubChem, The Scripps Research Institute Molecular Screening Center
